# According to PubChem BioAssay:
# Activity calls are given as the source filed them.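 The calls were made as follows, unless noted: active = inhibition at or above 50% at 10 µM; inactive = inhibition below 50%.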
# Assays:
# [1] = inhibitors of TNFa-induced NFkB p65 translocation, primary screen, imaging, HUVEC, MLSMR starter and 10KST1 sets (AID 438;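 active = inhibition above 20% together with a positive visual image hit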;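 also: compound added about 3h40 before a 20 min TNFalpha stimulation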;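 as to inhibition: signal is the nuclear over cytoplasmic p65 intensity ratio per well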); settings: HUVEC TNFa-induced p65 nuclear translocation; cell count: measured here: nuclei count (cytotoxicity indicator), at 2.08 µM; inhibition: at 2 µM, stronger effect = higher value, 0% TNFa-plus-vehicle, 100% no-TNFa wells
# [2] = reduction of polyQ htt aggregates in cells – imaging, exon1htt(103Q)mCFP cells, high-content imaging, primary screen (AID 483;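 active = visual image review flags a hit and inhibition of aggregation exceeds 20%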;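 also: compound exposure lasted 3 days before fixation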;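 as to nuclei count: percent of the per-plate median nuclei count of sample wells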); settings: exon1htt(103Q)mCFP cell line, aggregate imaging, at 2 µM; inhibition of aggregation: stronger effect = higher value; nuclei count: measured here: cell count, toxicity
# [3] = endothelial E-selectin expression blockers – imaging, HUVEC, immunofluorescence, MLSMR starter and 10KST1 sets, primary screen (AID 487;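 active = visually confirmed hit in the image check and inhibition above 20%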;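 as to inhibition: signal is fraction of cell area covered by stained E-selectin grains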;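 as to nuclei count: 100% = median nuclei count of all wells on the same plate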); settings: HUVEC TNFalpha-induced E-selectin immunofluorescence imaging, at 2 µM; inhibition: stronger effect = higher value; nuclei count: measured here: cell number, toxicity
# [4] = biological target: Voltage-gated potassium channel subunit beta-2 (Rattus norvegicus) (UniProt P62483); test: inhibitors of rat Kvbeta2 reductase activity – biochemical, NADPH fluorescence, primary screen (AID 622;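 active = fluorescence slope higher than the sample average by over 3 SD, cut at about -0.22 in these data, passing the limit was not always enough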;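 also: slope of raw intensity against log time taken from 70 to 1610 s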); settings: recombinant KvBeta, 4-cyanobenzaldehyde reduction, at 10 µM, stronger effect = higher value
# Chain of Voltage-gated potassium channel subunit beta-2 (Rattus norvegicus) (P62483 whole entry, looked up): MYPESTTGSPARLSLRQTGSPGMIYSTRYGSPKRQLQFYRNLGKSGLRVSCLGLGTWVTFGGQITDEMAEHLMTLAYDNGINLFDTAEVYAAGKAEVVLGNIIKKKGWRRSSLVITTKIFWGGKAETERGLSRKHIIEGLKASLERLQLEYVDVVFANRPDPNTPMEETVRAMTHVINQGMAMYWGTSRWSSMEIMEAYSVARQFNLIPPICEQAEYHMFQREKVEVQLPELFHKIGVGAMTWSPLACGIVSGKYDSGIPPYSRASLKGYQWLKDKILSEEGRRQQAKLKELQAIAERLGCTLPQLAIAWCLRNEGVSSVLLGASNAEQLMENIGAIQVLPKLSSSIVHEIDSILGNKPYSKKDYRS
# [5] = biological target: Voltage-gated potassium channel subunit beta-2 (Rattus norvegicus) (UniProt P62483); test: enhancers of rat Kvbeta2 NADPH turnover – biochemical, NADPH fluorescence, primary screen (AID 623;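 active = NADPH fluorescence slope more negative than the mean of all samples by about 3 SD, 99.7% confidence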;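 also: fluorescence intensity change per second fitted from 20 to 320 s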); settings: Recombinant KvBeta, NADPH fluorescence decrease slope, 10 min; at 10 µM; stronger effect = lower value
# [6] = biological target: Alpha-2C adrenergic receptor (Homo sapiens) (UniProt P18825); test: compounds altering alpha2C-coupled GIRK flux – cell-based, HEK293 alpha2C/GIRK1/2, thallium flux, primary screen (AID 624;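 active = fluorescence slope after compound addition differing from the mean of all screened samples at 99.7% confidence, in either direction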;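 also: slope of fluorescence ratio to pre-addition baseline per second over 15 to 24 s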); settings: thallium flux BTC fluorescence, at 10 µM, actives lie on both sides
# Chain of Alpha-2C adrenergic receptor (Homo sapiens) (P18825 whole entry, looked up): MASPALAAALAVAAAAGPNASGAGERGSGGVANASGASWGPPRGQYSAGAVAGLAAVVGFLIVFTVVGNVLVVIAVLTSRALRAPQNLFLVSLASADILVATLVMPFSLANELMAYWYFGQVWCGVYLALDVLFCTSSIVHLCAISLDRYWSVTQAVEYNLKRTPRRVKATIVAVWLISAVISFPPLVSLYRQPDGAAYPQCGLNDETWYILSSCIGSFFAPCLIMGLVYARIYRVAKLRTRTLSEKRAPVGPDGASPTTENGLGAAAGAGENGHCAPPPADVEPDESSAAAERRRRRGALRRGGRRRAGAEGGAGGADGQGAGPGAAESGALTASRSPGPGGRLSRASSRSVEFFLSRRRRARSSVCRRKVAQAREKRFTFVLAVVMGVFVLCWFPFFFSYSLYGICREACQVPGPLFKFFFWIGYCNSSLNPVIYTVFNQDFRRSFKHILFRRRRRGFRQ
# [7] = blockers of RIG-like receptor reporter activation – cell-based, Sendai virus stimulus, luciferase, 10K MLSCN set, TLR/RLR signaling modifier project, primary screen (AID 602276); settings: HEK293 RL24 IRF3 luciferase reporter, at 10 µM, stronger effect = higher value;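 also: firefly luciferase from ISG56 promoter only with Renilla not read in this screen; 0% = Sendai virus plus DMSO and 100% = medium plus DMSO without virus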
# [8] = TLR3 IRF3 reporter activation blockers – cell-based, poly I:C stimulus, luciferase, 10K MLSCN set, primary screen (AID 602277;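 active = inhibition of the reporter signal at or above 50%; inactive = inhibition below 50%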); settings: HEK293-TLR3 RL24 IRF3 luciferase reporter, at 10 µM, stronger effect = higher value
SMILES,cell count [1],inhibition [1],inhibition of aggregation [2],nuclei count [2] [%],inhibition [3],nuclei count [3] [%],fluorescence slope [4],NADPH fluorescence slope [5],slope [6],inhibition [7],inhibition [8]
CCc1nnc2n1N=C(c1ccc(-c3ccc(Cl)cc3Cl)o1)CS2,480,3.3% (inactive),-48.4% (inactive),102,-6.7% (inactive),105,-0.607 (inactive),1.7e-05 (inactive),0.00636 (inactive),6.74% (inactive),10.2% (inactive)
COc1ccc(S(=O)(=O)N2CCOCC2)cc1C(=O)Nc1cc(C)on1,225,1.1% (inactive),-3.3% (inactive),96.6,38.6% (inactive),76.9,-0.436 (inactive),-3.9e-05 (inactive),0.00355 (inactive),-8.66% (inactive),12.5% (inactive)
CSc1cccc(NS(=O)(=O)c2ccccc2)c1,420,-1.4% (inactive),-3.4% (inactive),99.5,-38% (inactive),106,-0.283 (inactive),-2.2e-05 (inactive),0.00527 (inactive),9.48% (inactive),27.9% (inactive)
COC(=O)c1ccc(C2CC(=O)Nc3cc(OC)c(OC)c(OC)c32)cc1 (centres undefined),416,3.3% (inactive),11.2% (inactive),90.4,-82.3% (inactive),157,-0.424 (inactive),-3.3e-05 (inactive),0.00514 (inactive),11.7% (inactive),25.2% (inactive)
COc1cccc(-c2nc(CS(=O)CC(=O)NCCCOC(C)C)c(C)o2)c1 (centres undefined),193,-13% (inactive),5.9% (inactive),119,-27.1% (inactive),95.8,-0.486 (inactive),-9.9e-06 (inactive),0.00479 (inactive),11.4% (inactive),7.08% (inactive)
O=C(CN1C(=O)CSC1=O)N1CCc2ccccc2C1,324,4.8% (inactive),14% (inactive),101,0.8% (inactive),107,-0.423 (inactive),-5.1e-05 (inactive),0.00367 (inactive),6.34% (inactive),31% (inactive)
COc1ccc(Oc2c(C)oc3cc(OC(=O)N4CCOCC4)ccc3c2=O)cc1,770,-4.9% (inactive),11.1% (inactive),95.2,-28.1% (inactive),112,-0.402 (inactive),2.6e-05 (inactive),0.00567 (inactive),3.22% (inactive),-6.73% (inactive)
COc1ccccc1Nc1nc2ccccc2[nH]1,654,4.7% (inactive),4.6% (inactive),94.6,-12.4% (inactive),96.8,-0.427 (inactive),-3.7e-06 (inactive),0.00559 (inactive),-19.5% (inactive),-54.9% (inactive)
O=C(Nc1ccc(N2CCOCC2)cc1)C1CC1,344,3.5% (inactive),25% (inactive),83.9,-16.5% (inactive),121,-0.39 (inactive),-2.3e-05 (inactive),0.00566 (inactive),6.17% (inactive),-13.8% (inactive)
CCn1c(SCC(=O)c2ccc(C)cc2)nnc1-c1ccoc1C,446,-11.7% (inactive),3.7% (inactive),77.4,-138% (inactive),119,-0.329 (inactive),-6.6e-05 (inactive),0.00433 (inactive),-8.3% (inactive),-36.4% (inactive)
CCN(CC)C1CCCCC1NS(=O)(=O)c1ccc(Cl)cc1 (centres undefined),528,-9.2% (inactive),14.4% (inactive),96.8,-17.6% (inactive),82.7,-0.538 (inactive),-1.7e-06 (inactive),0.00692 (inactive),45.1% (inactive),28% (inactive)
CCCS(=O)(=O)NCCc1cc2cc(C)c(C)cc2[nH]c1=O,321,-18.8% (inactive),4.2% (inactive),84.9,-16.4% (inactive),106,-0.587 (inactive),-7.5e-05 (inactive),0.0056 (inactive),4.21% (inactive),-4.55% (inactive)
N#Cc1ccccc1Cn1c(=O)n(Cc2ccc(C(=O)NCc3ccco3)cc2)c(=O)c2ccccc21,689,-11.4% (inactive),-4.5% (inactive),83.9,-47.4% (inactive),92.1,-0.5 (inactive),2e-05 (inactive),0.00719 (inactive),1.35% (inactive),-0.0219% (inactive)
CCOc1ccc(CNC(=O)C2CCCN(S(C)(=O)=O)C2)cc1OC (centres undefined),664,-7.1% (inactive),11.9% (inactive),84,-95.3% (inactive),136,-0.356 (inactive),-1.3e-05 (inactive),0.00564 (inactive),9.09% (inactive),12% (inactive)
